Assay results: PubChem BioAssay AID1347073 (National Center for Advancing Translational Sciences (NCATS), 2019)
Among all 45,000 compounds or so, about 200 (0.44%) were called active. Roughly 7% stayed inconclusive and do not appear here. For the sample, actives were picked, then their nearest neighbours and some compounds at random. A number with no mark means an inactive call. Calls come from the whole dose curve; as a rule, active = well fitted activation curve with a large enough effect; inconclusive = small, poorly fitted or top-dose-only effect; inactive = no such curve, though single readings can be large or run the other way.

Test: qHTS of TDP-43 Inhibitors: NCGC Sytravon Library Screen; note: nearly all actives have a fitted effect of over 55% in size; for growth rescue (activation): 0% is about no effect
Conditions: yeast TDP-43 toxicity rescue, BacTiter-Glo growth, 24 h; series mostly up to 46.1 µM; growth rescue (activation): at the top concentration
From the text: The goal of this project is to identify new chemical probes capable of reversing the toxicity associated with TDP-43 which is associated with frontotemporal lobar degeneration and amyotrophic lateral sclerosis. These compounds will provide a complementary approach to deciphering the tangled mechanisms of toxicity and protection that we have uncovered through genome-wide genetic screens and are beginning to uncover in a large-scale proteomics analysis with mass spectroscopy. To this end, a miniaturized assay was developed to be screened against the Molecular Libraries Small Molecule Repository (MLSMR) to discover TDP-43 inhibitors. Please note that in the set-up this yeast-based assay compounds that inhibit as TDP-43, have a read-out as activators. NIH Chemical Genomics Center [NCGC] NIH Molecular Libraries Probe Centers Network [MLPCN] Assay Submitter (PI): Susan Lindquist, Whitehead Institute/MIT MLPCN Grant: R21 NS060957
Dispense 2.5 microL yeast galactose medium per 1536-well plate, pin compound, dispense 2.5 microL TDP-43 expressing yeast in galactose medium at OD600=0.02 (pregrown in raffinose medium to mid-log phase) per well, incubate for 24 hr at 30 deg C, and cell growth will be measured using 5 microL of Bactiter/Glo reagent to entire plate and read using Luminescence Protocol in ViewLux.
Potency is the fitted concentration of half-maximal effect.

SMILES	growth rescue (activation)	Potency
O=C1c2ccccc2C(=O)c2c1cccc2N1CCN(C/C=C/c2ccccc2)CC1	24.5%	
Cc1noc(/C=C/c2ccco2)c1S(=O)(=O)N1CCC(C(=O)Nc2ccc(Cl)cn2)CC1	3.65%	
Cc1ccc(NC(=O)c2ccc(Cl)nc2)cc1S(=O)(=O)N1CCOCC1	1.92%	
O=C(O)c1cccc(S(=O)(=O)Nc2ccc(O)cc2Sc2nc3ccccc3s2)c1	8.39%	
CC1(C(=O)Nc2cccc3cccnc23)CCN1C(=O)CCC1CCCC1 (centres undefined)	23.9%	
N/C(=N/O)c1cccn1Cc1ccccc1[N+](=O)[O-]	4.53%	
Cc1ccc(C)c(S(=O)(=O)N2CCN(CC(=O)Nc3ccc([N+](=O)[O-])cc3)CC2)c1	21.5%	
C/C(=C/C(=O)N1CCN(C)CC1)C(=O)O	-4.69%	
CCc1ccc(N2CC(C(=O)Nc3ccc(S(=O)(=O)Nc4nccs4)cc3)CC2=O)cc1 (centres undefined)	3.52%	
NS(=O)(=O)c1ccc(CCNc2nc(C(F)(F)F)nc3ccccc23)cc1	10.7%	
CCOC(=O)/C(=N\Nc1ccccc1Cl)N(C)C1CCS(=O)(=O)C1 (centres undefined)	17.3%	
O=C(COc1ccc(Br)cc1F)NCC1(N2CCCCC2)CCCCC1	-1.19%	
CC(=O)NC(Cc1ccc(F)c(F)c1)C(=O)NC1CCN(c2nnnn2-c2ccccc2)CC1 (centres undefined)	-0.882%	
O=C(O)c1ccc(/C=N/NC(=O)c2ccc(Br)cc2)cc1	8.15%	
O=C(O)CC/C(=C\c1cc2c(cc1Br)OCO2)c1nc2ccccc2s1	14.9%	
OC[C@@H]1CN(Cc2ccc3c(c2)OCO3)C[C@H](n2cnc3c(NCc4ccco4)ncnc32)O1	8.28%	
Cc1nc(C(F)(F)F)ccc1C(=O)N1CCC1(C)C(=O)NS(=O)(=O)c1ccccc1 (centres undefined)	14%	
O=C(NCCCN1CCOCC1)c1cc(-c2cccc(O)c2)on1	-3.23%	
O=C(CN1CCC(O)(c2cccc(C(F)(F)F)c2)CC1)NCCc1ccccc1	-14.5%	
CCCn1c(=N)n(CC(O)COc2ccccc2OC)c2ccccc21 (centres undefined)	4.92%	
CN(CCc1ccccn1)C(=O)CCC1CCCN(Cc2ccccc2OC(F)F)C1 (centres undefined)	1.51%	
CCN(CC(=O)NCc1ccco1)S(=O)(=O)c1ccc(F)cc1	-6%	
O=C(COC(=O)c1ccc([N+](=O)[O-])o1)NC12CC3CC(CC(C3)C1)C2	9.8%	
COc1cc(C(=O)OCc2cc(=O)n3ccsc3n2)ccc1OC(C)C	16.8%	
O=C(c1cccc(S(=O)(=O)N2CCCC2)c1)N(Cc1ccco1)C1CCS(=O)(=O)C1 (centres undefined)	2.24%	
CC1CN(c2nc(-c3ccccc3)nnc2-c2ccccc2)CC(C)O1 (centres undefined)		12.6 µM (active)

SMILES	growth rescue (activation)	Potency
COc1ccc(-c2nc(N)sc2C2(O)C(=O)Nc3c(Br)cc(F)cc32)cc1OC (centres undefined)	19.9%	
O=C(c1cnccn1)N1CCN(S(=O)(=O)c2cccc(Cl)c2)CC1	12.7%	
CC(=O)NC(CC(=O)Nc1ccc(S(=O)(=O)N2CCOCC2)cc1)c1ccccc1 (centres undefined)	21.1%	
O=[N+]([O-])c1ccc(N2CCN(c3ccc(O)cc3)CC2)c(Cl)c1		12.6 µM (active)
Cc1ccc(CN(CC(=O)NCC2CCCO2)S(=O)(=O)c2ccc(C)cc2)cc1 (centres undefined)	21%	
CCNc1nc(NCC)nc(N/N=C/c2ccc(O)c(OC)c2)n1	8.29%	
COCCNC(=O)CSc1nc2sccc2c(=O)n1-c1ccccc1	1.63%	
COc1ccc(NC(=O)N2CCCC(C(=O)Nc3ccccc3OC)C2)cc1 (centres undefined)	18.1%	
CCOc1ccccc1Oc1cn[nH]c1-c1ccc(OC)cc1O		15.8 µM (active)
Cc1ccc([N+](=O)[O-])cc1S(=O)(=O)N1CCCN(C)CC1	10.7%	
Cc1cccc(NC(=O)c2ccc([N+](=O)[O-])o2)c1	-89%	
CCOc1ccc(S(=O)(=O)N2CCC(C(=O)NCc3ccccn3)CC2)cc1Cl	-4.66%	
Cc1ccc(OCC(=O)NCCCNC(=O)c2ccco2)cc1C	9.61%	
CC(C)CN1CCNC(=O)C1CC(=O)N(C)CC1CCOCC1 (centres undefined)	-15.8%	
CCOc1ccc(C(C)=O)cc1CSc1nnc(-c2ccncc2)n1CCOC	-4.62%	
Cc1ccc(N2C(=O)CN=C2Nc2nc(C)cc(C)n2)cc1	-13.7%	
CCCSc1ncc(Cl)c(C(=O)Nc2c(C(=O)Nc3ccccc3)oc3ccccc23)n1	5.87%	
COc1ccc(CNC(=O)C(c2ccc(O)cc2)N(Cc2ccco2)C(=O)c2snc(C(N)=O)c2N)cc1 (centres undefined)	-7.37%	
Cc1cccc(C(=O)N2CCN(S(=O)(=O)N3CCCCC3)CC2)c1	28.1%	
CC1(C(=O)NS(=O)(=O)c2ccc(Cl)cc2)CCN1C(=O)CC1CCCC1 (centres undefined)	5.06%	
O=S(=O)(Nc1ncnc2sccc12)c1cccc(F)c1	19.2%	
CCOC(=O)Cc1csc(NC(=O)CSc2ccc(Br)cc2)n1		12.6 µM (active)
CN(C)S(=O)(=O)Oc1ccccc1C(=O)Nc1ccccc1Cl	5.76%	
O=C(NCc1cccnc1)c1cc(C2CCCN(C(=O)CCCc3ccccc3)C2)on1 (centres undefined)	2.36%	
CCOc1ccc(NC(=O)CCC(=O)NNC(=O)NC2CCCCC2)cc1	-6.88%	
Cc1nc(CN2CCN(C(=O)CCc3nnc(Cc4c[nH]c5ccccc45)o3)CC2)cs1	5.06%	

SMILES	growth rescue (activation)	Potency
COc1ccc(C(=O)NC2CCN(C(=O)Nc3ccc(F)cc3)CC2)cc1	4.62%	
Cc1nc2c(OCc3ccc(Cl)cc3Cl)cccn2c1N(C)CC1CC1	-1.5%	
COc1ccc(OCC(=O)Nc2cc(C)c(Cl)cc2OC)c([N+](=O)[O-])c1	12.2%	
Cc1ccc(C(=O)NNC(=O)CSc2nnc3ccccn23)cc1	5.26%	
Cc1ccc(C)c(S(=O)(=O)N2CCN(c3ncnc4sccc34)CC2)c1		11.2 µM (active)
COCCNC(=O)C1(C)CCCN(Cc2cccc(F)c2)C1 (centres undefined)	-16.4%	
CC1(C(=O)NS(=O)(=O)Cc2cccc(Cl)c2)CCN1C(=O)Cc1ccc(Cl)cc1Cl (centres undefined)	6.35%	
COc1ccc(N(C)S(=O)(=O)c2cccc3nsnc23)cc1	21.5%	
CCN(CC(=O)Nc1ccccc1C(=O)NC1CC1)Cc1cccs1	14.9%	
NS(=O)(=O)c1ccc(N2C(=O)C3C4CC(C(Br)C4Br)C3C2=O)cc1 (centres undefined)	5.23%	
CC(CC(=O)N1CCN(S(=O)(=O)c2ccccc2)CC1)n1cncn1 (centres undefined)	-14.2%	
CC(C)N(C)C(=O)CCc1nnc(CCc2c[nH]c3ccccc23)o1	-2.17%	
CC(C)c1nc2sc3c(c2c(=O)n1N)CC(C)(C)OC3	20.6%	
O=C(NCCc1ccccc1)c1ccc2c(c1)N(Cc1ccccc1)C(=O)c1ccccc1S2(=O)=O	14%	
CCCCNC(=O)N(O)C1N(/N=C/c2ccccc2O)C(=S)SC1(C)C (centres undefined)	13.7%	
O=C(C(Cl)Cl)N1CCN(c2ccccn2)CC1	7.4%	
COc1ccc(CN(C)Cc2nc3cc(OC)c(OC)cc3c(=O)[nH]2)c(OC)c1	5.3%	
OC(c1ccc(F)cc1)c1ncc(-c2cccc(C(F)(F)F)c2)[nH]1 (centres undefined)	14.7%	
O=C(Nc1ccc(Cl)cc1)c1csc([C@H]2C[C@H](O)[C@@H](CO)O2)n1	-7.86%	
CCNC(=O)C1(C)CCCN(Cc2noc(-c3ccccc3OC)n2)C1 (centres undefined)	8.22%	
COc1ccc(-n2cnnc2SCC(=O)Nc2cccc(S(N)(=O)=O)c2)cc1	-0.153%	
CCCC(=O)Nc1ccc2c(c1)nc(CCNC(=O)c1ccco1)n2C	-7.12%	
CCOC(=O)Cc1csc(SCc2cc(=O)oc3cc(O)ccc23)n1	2.23%	
C=CCN1C(=O)C(O)(CC(=O)c2ccccn2)c2ccccc21 (centres undefined)	2.18%	
CCOC(=O)C1CCN(C(=O)COc2cccc3ccccc23)CC1	14.4%	
Cc1cc(C)nc(N/N=C/c2c(C)oc3ccccc23)n1	13.5%	

SMILES	growth rescue (activation)	Potency
O=C(N/N=C/c1ccc([N+](=O)[O-])cc1)C(=O)N1CCCC1	10.7%	
COCCNC(=O)CN(Cc1ccco1)C(=O)CCC(=O)Nc1nccs1	2.54%	
COc1ccc(CCNC2=CC(=O)CC(C)(C)C2)cc1	-5.94%	
COc1ccc(NC(=O)NC(C)c2c(-n3cccc3)sc(C)c2C)cc1OC (centres undefined)	1.24%	
COC(=O)CCNC(=O)c1ccc2[nH]c(C)c(C)c2c1	-8.44%	
COC(=O)c1c(NC(=O)CN2C(=O)NC(CCc3ccccc3)C2=O)sc2c1CCCCC2 (centres undefined)	-21.8%	
CCOc1ccccc1/C=N/Nc1nc2ccccc2o1	15.2%	
CCOc1cc(NC(=O)CCl)c(OCC)cc1NC(C)=O	-3.67%	
CC(NC(=O)COC(=O)c1cc(=O)[nH]c2ccccc12)c1ccccc1 (centres undefined)	-3.18%	
COc1cc(C(c2c(NC(=O)c3ccco3)sc(C)c2C)N2CCOCC2)cc(OC)c1OC (centres undefined)	20.2%	
CC1CN(C(=S)SCC(=O)c2ccccc2)CC(C)O1 (centres undefined)	20.5%	
CC1CCN(c2ccc(C(=O)Nc3nnc(C4CC4)s3)cc2[N+](=O)[O-])CC1	1.71%	
Cc1cc(=O)[nH]c(SCC(=O)Nc2ccc(Br)cc2)n1	0.754%	
COc1ccccc1N(CC(=O)Nc1ccc(C)cc1Cl)S(=O)(=O)c1cccs1	3.97%	
Cc1cc(C)cc(N(CC(=O)NC2CCCC2)C(=O)CCC(=O)Nc2nccs2)c1	4.02%	
Cc1cccc(NC(=S)N2CCC(O)CC2)c1C	11.9%	
CC(=O)Nc1ccc(NC(=S)NC(=O)c2ccc([N+](=O)[O-])c(C)c2)cc1	12.6%	
O=C(c1cccs1)N(Cc1cc2ccccc2[nH]c1=O)CC1CCCO1 (centres undefined)	-0.588%	
O=C(NC1CCCC1)C(c1c(F)cccc1Cl)N(C(=O)c1csnn1)C1CC1 (centres undefined)	13.1%	
COc1cccc(CNc2nc(C(F)(F)F)nc3ccccc23)c1		15.8 µM (active)
CN(c1ccccc1)S(=O)(=O)c1cccc(NC(=O)Cc2c(F)cccc2Cl)c1	9.22%	
O=C(NNS(=O)(=O)c1ccc(F)cc1)C1CCCCC1	15.8%	
O=C(CN1C(=O)NC2(CCCC2)C1=O)NCC1CCCO1 (centres undefined)	-2.83%	
CCOC(=O)c1oc2c(CN3CCN(CCO)CC3)c(O)c(CC)cc2c(=O)c1-c1nc2ccccc2s1	-2.19%	
COc1ccc(-c2nn(C)c(=O)c3ccccc23)cc1CNC(=O)C1CCCCC1	10.4%	
COc1ccc(CNc2ncnc3ccccc23)cc1	-6.94%	
